PubChem BioAssay AID624034 (National Center for Advancing Translational Sciences (NCATS), 2012)
Inconclusive results are not listed. The source made the active and inactive calls. Calls come from the whole dose curve; as a rule, active = well fitted inhibition curve with a large enough effect; inconclusive = small, poorly fitted or top-dose-only effect; inactive = flat fitted curve, though single readings scatter.

biological target: Dual specificity protein kinase CLK4 (Homo sapiens) (UniProt Q9HAZ1); assay: Reaction Biology data for inhibitors of CLK4: Probe SAR; conditions: Reaction Biology CLK4 kinase assay, 10 uM ATP; series mostly up to 10 µM
Sequence (Q9HAZ1 whole entry, looked up, canonical isoform): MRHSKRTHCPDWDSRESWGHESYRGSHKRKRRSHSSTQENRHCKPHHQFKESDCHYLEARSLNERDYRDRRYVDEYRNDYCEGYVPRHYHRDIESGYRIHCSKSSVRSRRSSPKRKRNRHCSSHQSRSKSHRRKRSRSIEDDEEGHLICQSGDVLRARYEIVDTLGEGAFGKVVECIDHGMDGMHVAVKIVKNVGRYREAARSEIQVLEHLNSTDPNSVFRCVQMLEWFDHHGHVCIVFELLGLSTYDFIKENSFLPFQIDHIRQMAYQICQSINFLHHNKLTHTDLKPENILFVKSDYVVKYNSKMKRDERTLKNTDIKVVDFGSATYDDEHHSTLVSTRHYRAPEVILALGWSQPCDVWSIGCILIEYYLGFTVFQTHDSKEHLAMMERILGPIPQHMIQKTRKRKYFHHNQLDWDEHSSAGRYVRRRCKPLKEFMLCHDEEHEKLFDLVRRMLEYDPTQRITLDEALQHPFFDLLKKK
Text: Alternative splicing of pre-mRNAs plays a major role in the regulation of eukaryotic gene expression. Alternative splicing is now thought to be one of the primary reasons for the complexity of higher organisms leading to an average of three protein isoforms per gene. Aberrant splicing can lead to a number of diseases and is known to play a role in rare genetic diseases such as progeria syndrome. Hutchinson-Gilford Progeria Syndrome (HGPS) is a pediatric premature aging disease caused by a spontaneous mutation in the lamin A/C (LMNA) gene due to a single point mutation in the lamin A gene effecting 1 in 4 million people. To identify both specific splicing modulators of the lamin A gene as well as general splicing modulators, a cell-based HTS assay was developed using a minigene reporter system (AIDs, 1459 & 1487). […] This AID summarizes the characterization of lead compounds in Clk4. NIH Molecular Libraries Probe Production Centers Network [MLPCN] NIH Chemical Genomics Center [NCGC] MLPCN Grant: MH084827 Assay Submitter (PI): Tom Misteli
Compound IC50s were determined at Reaction Biology (http://www.reactionbiology.com) with ten concentration points starting at 10 uM in the assay using a 3-fold dilution series. The control compound staurosporine was also tested in the 10-dose IC50 mode with the same 3-fold serial dilution, again starting at 10 uM. All kinase reactions were performed using 10 uM ATP in the assay. 100% activity was taken from kinase reactions with DMSO alone (the vehicle used for compound stock solutions).

Potency, inactive:
COc1ccc(-c2ccnc(NCc3ccc(Cl)c(Cl)c3)n2)cc1OC

Potency, active:
O=[N+]([O-])c1cc(Nc2nccc(-c3ccc4c(c3)OCO4)n2)cc(C(F)(F)F)c1 23.1 nM
c1nc(NCC2CCCO2)c2cc(-c3ccc4c(c3)OCO4)ccc2n1 (configuration not stated) 50.1 nM
Clc1ccc(CNc2nccc(-c3ccc4c(c3)OCCO4)n2)cc1Cl 13.1 nM
Clc1ccc(CNc2ncncc2-c2ccc3c(c2)OCO3)cc1Cl 526 nM
Cc1nc(CN(C)c2ncnc3ccc(-c4ccc5c(c4)OCO5)cc23)cs1 15.9 nM
c1cncc(CNc2ccnc(-c3ccc4cn[nH]c4c3)n2)c1 1290 nM
COc1ccc(-c2ccnc(NCc3ccc(Cl)c(Cl)c3)n2)cc1 91.7 nM
COc1cccc(-c2ccnc(NCc3ccc(Cl)cc3)n2)c1 6810 nM
Cc1c(-c2ccnc(NCc3ccc(Cl)cc3)n2)sc(=O)n1C 273 nM
Clc1cc(Cl)cc(CNc2ncncc2-c2ccc3c(c2)OCO3)c1 68.2 nM
Cc1c(-c2ccnc(NCc3cccnc3)n2)sc(=O)n1C 87.8 nM
COc1ccc(-c2ccnc(NCc3ccc(Cl)cc3)n2)cc1 319 nM
c1cncc(CNc2nccc(-c3ccc4[nH]ncc4c3)n2)c1 60 nM
Clc1ccc(CNc2nccc(-c3ccc4c(c3)OCO4)n2)cc1Cl 14.4 nM
Clc1ccc(CNc2nccc(-c3ccc4[nH]ncc4c3)n2)cc1Cl 30.3 nM
COc1cccc(-c2ccnc(NCc3ccc(Cl)c(Cl)c3)n2)c1 3860 nM
c1cncc(CNc2ccnc(-c3ccc4[nH]ncc4c3)n2)c1 574 nM
Cc1nc(CN(C)c2ncnc3ccc(-c4ccc5[nH]ncc5c4)cc23)cs1 37.7 nM
c1cncc(CNc2nccc(-c3ccc4c(c3)OCO4)n2)c1 15.9 nM
Brc1ccc(CNc2nccc(-c3ccc4c(c3)OCO4)n2)cc1Br 17.7 nM
Brc1cc(Br)cc(CNc2nccc(-c3ccc4c(c3)OCO4)n2)c1 9.4 nM
c1cc(-c2ccc3c(c2)OCO3)nc(Nc2ccc3c(c2)OCO3)n1 74.8 nM
Cc1nc(CNc2ncnc3ccc(-c4ccc5c(c4)OCO5)cc23)cs1 25 nM
FC(F)(F)c1cccc(Nc2nccc(-c3ccc4c(c3)OCO4)n2)c1 41.7 nM
Clc1ccc(CNc2nccc(-c3ccc4cn[nH]c4c3)n2)cc1Cl 123 nM
FC(F)(F)c1cc(Br)cc(Nc2nccc(-c3ccc4c(c3)OCO4)n2)c1 85.5 nM
